# Test results from PubChem BioAssay AID2205 (University of Pittsburgh Molecular Library Screening Center, 2009).
# The campaign covered roughly 200,000 compounds. About 1,600 (0.8%) were called active.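 Rule for the calls: active = plate Z-score above 3 for both tubulin-high and condensed-nucleus cell shares, with cell loss under 80%, at 10 µM; inactive = the rest, inconclusive results apart.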 This excerpt belongs to a sample that is enriched for actives.
# Experiment: microtubule stabilizers in HeLa cells, primary screen, imaging, high-content imaging (AID 2205);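 for % tubulin-high responders: anti alpha tubulin signal scored within the nucleus-defined area of each cell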;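 for toxicity: 0% = mean cell density of plate MIN control wells and 100% = no cells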
# Conditions: HeLa tubulin immunostaining HCS, 24 h, at 10 µM; % Hoechst-high responders: measured here: nuclear condensation Hoechst responders, stronger effect = higher value, share of cells brighter than vehicle mean+2SD; % tubulin-high responders: stronger effect = higher value, share of cells brighter than vehicle mean+2SD; toxicity: measured here: cytotoxicity by cell density
SMILES,% Hoechst-high responders,% tubulin-high responders,toxicity
Cc1cccc(C(=O)Nc2ccccc2C(=O)NCc2cccnc2)c1,2.76%,2.92% (inactive),4.59%
CN1CCN(c2ccc(NC(=O)c3ccc4c(c3)[nH]c(=O)n4Cc3ccc(F)cc3)cc2)CC1,2.93%,3.59% (inactive),6.48%
CCOc1ccc(C2C(C(=O)NC)=C(C)Nc3nc4ccccc4n32)cc1OC (stereo not drawn),1.52%,3.35% (inactive),7.37%
O=C(NNC(=S)NC(=O)c1cn(-c2ccccc2)nc1-c1ccccc1)c1ccncc1,2.91%,5.93% (inactive),6.44%
S=C(NCc1ccc2c(c1)OCO2)NCc1ccco1,2%,2.06% (inactive),3.56%
Cc1ccc(-c2csc(SCC(=O)Nc3cc(C)on3)n2)cc1,0.903%,2.28% (inactive),2.29%
CCOC(=O)/C(=C\c1ccc([N+](=O)[O-])cc1)C(=O)c1cc(C(C)=O)c(Nc2ccccc2)s1,6.43%,24.7% (active),66.1%
CC(=O)c1ccc(S(=O)(=O)Nc2ccc(C(=O)NCC(c3ccccc3)N(C)C)cc2)cc1 (stereo not drawn),1.41%,1.91% (inactive),3.99%
COc1ccccc1NC1=NC(c2ccc(Cl)cc2)N=C(N)N1 (stereo not drawn),46.7%,18% (active),42.6%
C=CCOC(=O)C1=C(C)NC(SCC(=O)OCC)=C(C#N)C1c1ccc(C)cc1 (stereo not drawn),1.55%,2.42% (inactive),8.87%
NS(=O)(=O)c1ccc(CCNC(=O)CCCn2c(SCC(=O)N3CCCC3)nc3ccsc3c2=O)cc1,2.7%,1.43% (inactive),6.34%
Cc1ccc2nc(-c3ccncc3)cc(C(=O)Nc3ccc(OC(F)F)cc3)c2c1,37%,13.9% (active),27.1%
COc1ccccc1CNC(=O)c1cc(=O)c2ccccc2o1,2.39%,1.71% (inactive),11.9%
CC(/C=N/NC(=O)c1cc(-c2ccc3ccccc3c2)n[nH]1)=C\c1ccco1,24.9%,18.2% (active),26.2%
O=C(NNc1ccccn1)c1ccc(Cl)nc1,2.04%,3.3% (inactive),8.78%
COc1cccc2cc(S(=O)(=O)c3ccc(C)cc3)/c(=N/NS(=O)(=O)c3ccc(C)cc3)oc12,2.11%,3.76% (inactive),4.71%
O=c1oc(-c2ccco2)nc2sc3c(c12)CCCCC3,2.16%,1.31% (inactive),7.63%
COc1ccc(NC(C(=O)Nc2cccc(C(C)=O)c2)c2ccccc2)cc1 (stereo not drawn),4.94%,2.7% (inactive),7.43%

SMILES,% Hoechst-high responders,% tubulin-high responders,toxicity
Fc1ccc2c(c1)C(c1cccnc1)=NNC(c1cccs1)=N2,34.4%,13.2% (active),33.1%
O=c1ccc2cc(S(=O)(=O)N3CCN(c4ccccc4)CC3)ccc2o1,1.39%,0.945% (inactive),5.98%
Cc1nn(C)cc1/C=N/NC(=O)c1sc2ccccc2c1Cl,0.999%,1.5% (inactive),12.2%
Cc1ccc(S(=O)(=O)N(C)C)cc1NC(=O)COC(=O)C1COc2ccccc2O1 (stereo not drawn),2.45%,3.07% (inactive),5.9%
Nc1c(C(=O)O)cnn1-c1ccccc1,1.87%,1.93% (inactive),3.6%
COc1ccc(C(=O)Nc2ccc(F)cc2F)cc1,1.66%,1.84% (inactive),2.01%
Cc1cc(C)c(C#N)c(SCC(=O)Nc2ccccc2)n1,2.87%,3.04% (inactive),8.63%
CCC(C)NC(=O)/C=C/c1ccc(S(=O)(=O)NCc2ccco2)cc1 (stereo not drawn),1.97%,1.46% (inactive),3.99%
O=c1oc2ccccc2cc1-c1cn(-c2ccccc2)c(=S)[nH]1,36.5%,12.5% (active),39.3%
COc1ccc(C(=O)n2nc(-c3ccc(Cl)cc3)nc2N)cc1OC,2.89%,4.28% (inactive),4.28%
COc1cccc(NC(=O)c2ccc(S(=O)(=O)N(C)C)cc2)c1,1.38%,3.01% (inactive),1.8%
O=C(/C=C/c1ccc(Cl)c([N+](=O)[O-])c1)c1cccnc1,0.942%,1.22% (inactive),2.98%
CCOC(=O)c1cc(NC(=O)c2cccnc2)cc(C(=O)OCC)c1,1.98%,4.37% (inactive),5.37%
CCCc1nc2c(c(=O)c3ccccc3n2C)c(=O)n1C1CCCCCC1,3.07%,3.44% (inactive),9.47%
COC(=O)C1C(=O)NCC1c1ccc(C)cc1 (stereo not drawn),1.21%,1.21% (inactive),6.65%
COCC(C)n1c(C)cc(C(=O)COc2ccc(C)nc2[N+](=O)[O-])c1C (stereo not drawn),1.67%,1.5% (inactive),6.06%
COc1ccc(C(=O)N2CCc3cc(OC)c(OC)cc3C2c2cccc([N+](=O)[O-])c2)cc1 (stereo not drawn),33.6%,45.1% (active),30.8%
COC(=O)Cc1ccc(NC(=S)NCc2ccccc2)cc1,2.07%,4.23% (inactive),9.97%
